Reference: the supplement of paper PMC6411743
± gives the standard deviation of the averaged measurements. The full data set covers some 5,400 targets. This sample favours those with the largest changes.

Compound: Nc1nc2c(ncn2[C@@H]2O[C@H](COP(=O)(O)OP(=O)(O)OP(=O)(O)O)[C@@H](O)[C@H]2O)c(=O)[nH]1 [guanosine triphosphate]
Assay: NP40-soluble protein abundance relative to vehicle (solubility fold change) (ratio); higher = more soluble protein in presence of GTP
How it was run: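 Crude Jurkat lysate, prepared by Dounce homogenisation, was exposed to eight concentrations from 0.1 to 10 mM for 10 min at room temperature and then 3 min at 37 °C. Solubilisation used 0.8% NP40 with benzonase for 60 min at 4 °C, followed by ultracentrifugation and TMT labelling of the supernatant for LC-MS/MS. After vsn normalisation of intensities, each value is the fold change against the detergent-processed vehicle within each replicate, across three independent experiments.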

UniProt Q9BTT4, sequence (Q9BTT4 whole entry): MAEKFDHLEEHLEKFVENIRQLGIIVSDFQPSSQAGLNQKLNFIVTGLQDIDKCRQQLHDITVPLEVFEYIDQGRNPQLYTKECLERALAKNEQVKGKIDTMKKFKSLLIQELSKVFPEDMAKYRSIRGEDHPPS
UniProt Q9BVP2, sequence (Q9BVP2 whole entry): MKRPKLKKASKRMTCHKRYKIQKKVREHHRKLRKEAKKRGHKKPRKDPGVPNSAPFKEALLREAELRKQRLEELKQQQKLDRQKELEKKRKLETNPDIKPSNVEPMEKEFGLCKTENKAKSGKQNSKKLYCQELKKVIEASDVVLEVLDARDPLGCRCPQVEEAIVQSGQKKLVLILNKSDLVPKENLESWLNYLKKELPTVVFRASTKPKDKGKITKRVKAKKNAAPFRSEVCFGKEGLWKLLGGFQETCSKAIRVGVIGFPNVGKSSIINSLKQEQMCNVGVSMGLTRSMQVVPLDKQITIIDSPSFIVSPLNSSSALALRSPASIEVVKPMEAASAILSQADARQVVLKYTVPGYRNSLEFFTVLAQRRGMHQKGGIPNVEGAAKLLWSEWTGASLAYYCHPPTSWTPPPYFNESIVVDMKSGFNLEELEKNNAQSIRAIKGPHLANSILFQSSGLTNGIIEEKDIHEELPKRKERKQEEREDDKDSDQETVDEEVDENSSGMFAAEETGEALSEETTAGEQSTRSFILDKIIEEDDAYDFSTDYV
UniProt Q9Y508, sequence (Q9Y508 whole entry): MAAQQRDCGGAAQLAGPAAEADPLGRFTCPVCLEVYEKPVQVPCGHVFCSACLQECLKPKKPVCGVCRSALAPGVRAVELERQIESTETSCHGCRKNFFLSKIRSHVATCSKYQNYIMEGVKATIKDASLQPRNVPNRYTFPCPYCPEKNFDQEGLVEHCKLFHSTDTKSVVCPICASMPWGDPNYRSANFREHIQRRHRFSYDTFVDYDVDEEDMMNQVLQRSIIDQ
UniProt Q9BZM5, sequence (Q9BZM5 whole entry): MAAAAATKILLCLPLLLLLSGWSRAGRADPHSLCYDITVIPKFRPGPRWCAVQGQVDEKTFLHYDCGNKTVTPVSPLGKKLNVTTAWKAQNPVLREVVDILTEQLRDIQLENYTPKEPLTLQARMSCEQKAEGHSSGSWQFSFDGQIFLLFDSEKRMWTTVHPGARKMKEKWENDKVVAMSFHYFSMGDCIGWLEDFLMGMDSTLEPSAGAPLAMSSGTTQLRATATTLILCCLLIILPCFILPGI
UniProt Q9BT73, sequence (Q9BT73 whole entry): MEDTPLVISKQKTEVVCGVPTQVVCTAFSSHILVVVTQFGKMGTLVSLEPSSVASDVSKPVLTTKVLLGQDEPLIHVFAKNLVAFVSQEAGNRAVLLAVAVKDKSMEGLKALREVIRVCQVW
UniProt Q9NPD3, sequence (Q9NPD3 whole entry): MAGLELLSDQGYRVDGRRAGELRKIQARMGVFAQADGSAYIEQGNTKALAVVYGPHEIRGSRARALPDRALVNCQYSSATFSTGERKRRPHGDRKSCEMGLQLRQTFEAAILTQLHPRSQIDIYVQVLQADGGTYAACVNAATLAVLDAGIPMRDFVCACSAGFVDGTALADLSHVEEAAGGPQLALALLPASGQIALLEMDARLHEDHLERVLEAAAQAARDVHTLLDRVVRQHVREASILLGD
UniProt Q96JM7, sequence (Q96JM7 whole entry): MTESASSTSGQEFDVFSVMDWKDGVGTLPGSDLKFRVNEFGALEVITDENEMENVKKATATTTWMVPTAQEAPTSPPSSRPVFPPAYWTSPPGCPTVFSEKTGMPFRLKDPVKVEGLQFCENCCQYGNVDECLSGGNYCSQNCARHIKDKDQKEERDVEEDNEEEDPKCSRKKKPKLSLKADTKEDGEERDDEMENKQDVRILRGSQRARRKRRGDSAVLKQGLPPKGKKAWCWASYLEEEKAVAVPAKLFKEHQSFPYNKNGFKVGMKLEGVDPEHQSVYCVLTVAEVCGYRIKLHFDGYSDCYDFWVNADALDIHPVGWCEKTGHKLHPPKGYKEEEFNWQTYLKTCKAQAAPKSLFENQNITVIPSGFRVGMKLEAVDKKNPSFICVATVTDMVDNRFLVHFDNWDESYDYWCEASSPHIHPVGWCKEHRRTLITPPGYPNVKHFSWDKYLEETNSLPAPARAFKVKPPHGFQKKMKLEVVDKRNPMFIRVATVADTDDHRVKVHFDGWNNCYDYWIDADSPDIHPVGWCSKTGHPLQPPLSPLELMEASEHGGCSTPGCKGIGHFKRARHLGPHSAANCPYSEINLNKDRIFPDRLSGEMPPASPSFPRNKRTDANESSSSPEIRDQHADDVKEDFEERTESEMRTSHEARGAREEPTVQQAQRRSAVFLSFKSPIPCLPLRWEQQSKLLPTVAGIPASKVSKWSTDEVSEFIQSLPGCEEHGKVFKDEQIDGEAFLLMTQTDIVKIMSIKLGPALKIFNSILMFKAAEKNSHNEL
UniProt Q9UQN3, sequence (Q9UQN3 whole entry): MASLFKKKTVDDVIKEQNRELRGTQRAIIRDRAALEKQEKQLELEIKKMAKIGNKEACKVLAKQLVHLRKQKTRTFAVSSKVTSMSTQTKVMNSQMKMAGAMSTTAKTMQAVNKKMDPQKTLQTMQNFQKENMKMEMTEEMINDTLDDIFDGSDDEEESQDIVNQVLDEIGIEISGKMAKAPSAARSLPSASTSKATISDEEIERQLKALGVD
UniProt Q03519, sequence (Q03519 whole entry, one chain of several): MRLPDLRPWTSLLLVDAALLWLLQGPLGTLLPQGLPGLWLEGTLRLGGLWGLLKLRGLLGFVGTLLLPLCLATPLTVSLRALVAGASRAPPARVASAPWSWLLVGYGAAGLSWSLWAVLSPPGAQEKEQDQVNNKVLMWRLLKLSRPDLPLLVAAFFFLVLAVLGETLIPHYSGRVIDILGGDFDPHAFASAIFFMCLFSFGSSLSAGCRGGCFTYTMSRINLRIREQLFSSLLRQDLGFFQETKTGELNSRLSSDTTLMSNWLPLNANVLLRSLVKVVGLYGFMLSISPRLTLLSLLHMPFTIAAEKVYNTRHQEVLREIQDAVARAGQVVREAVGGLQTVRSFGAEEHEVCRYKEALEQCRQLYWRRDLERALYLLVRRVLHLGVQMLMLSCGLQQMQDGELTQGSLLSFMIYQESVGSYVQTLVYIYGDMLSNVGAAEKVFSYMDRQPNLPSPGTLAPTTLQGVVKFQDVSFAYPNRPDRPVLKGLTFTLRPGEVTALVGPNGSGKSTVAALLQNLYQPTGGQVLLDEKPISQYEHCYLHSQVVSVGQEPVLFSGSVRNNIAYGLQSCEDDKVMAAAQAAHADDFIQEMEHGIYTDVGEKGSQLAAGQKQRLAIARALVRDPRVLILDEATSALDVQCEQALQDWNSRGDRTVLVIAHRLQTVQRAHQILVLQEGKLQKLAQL
UniProt Q93052, sequence (Q93052 whole entry, one chain of several): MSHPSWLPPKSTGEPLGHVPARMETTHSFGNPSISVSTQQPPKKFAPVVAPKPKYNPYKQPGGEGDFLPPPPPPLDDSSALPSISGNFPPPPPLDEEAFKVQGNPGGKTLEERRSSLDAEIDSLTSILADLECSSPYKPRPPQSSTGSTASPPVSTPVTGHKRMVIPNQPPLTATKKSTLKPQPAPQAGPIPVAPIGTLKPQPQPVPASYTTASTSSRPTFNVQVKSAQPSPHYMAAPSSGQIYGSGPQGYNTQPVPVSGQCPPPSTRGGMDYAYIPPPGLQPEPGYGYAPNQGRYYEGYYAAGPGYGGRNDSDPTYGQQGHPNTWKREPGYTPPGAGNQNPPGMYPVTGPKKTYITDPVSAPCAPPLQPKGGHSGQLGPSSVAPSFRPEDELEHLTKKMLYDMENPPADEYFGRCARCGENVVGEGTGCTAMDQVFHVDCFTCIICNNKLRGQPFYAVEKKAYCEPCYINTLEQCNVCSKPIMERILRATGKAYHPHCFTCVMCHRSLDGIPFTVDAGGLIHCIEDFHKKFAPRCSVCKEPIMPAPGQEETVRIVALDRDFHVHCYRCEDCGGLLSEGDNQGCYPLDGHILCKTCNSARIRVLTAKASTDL
UniProt Q9Y3E2, sequence (Q9Y3E2 whole entry): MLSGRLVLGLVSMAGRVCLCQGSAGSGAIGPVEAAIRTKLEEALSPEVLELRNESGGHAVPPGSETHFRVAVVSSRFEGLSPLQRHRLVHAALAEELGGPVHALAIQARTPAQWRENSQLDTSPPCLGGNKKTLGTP
UniProt Q9UNE7, sequence (Q9UNE7 whole entry): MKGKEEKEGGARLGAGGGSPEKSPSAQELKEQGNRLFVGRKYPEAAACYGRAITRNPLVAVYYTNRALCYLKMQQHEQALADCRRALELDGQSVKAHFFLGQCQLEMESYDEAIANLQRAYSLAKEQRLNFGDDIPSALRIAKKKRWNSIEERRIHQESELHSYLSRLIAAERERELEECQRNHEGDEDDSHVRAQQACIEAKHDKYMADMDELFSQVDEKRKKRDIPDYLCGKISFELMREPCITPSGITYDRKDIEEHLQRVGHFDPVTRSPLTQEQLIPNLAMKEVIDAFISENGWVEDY
UniProt Q9H0F7, sequence (Q9H0F7 whole entry, one chain of several): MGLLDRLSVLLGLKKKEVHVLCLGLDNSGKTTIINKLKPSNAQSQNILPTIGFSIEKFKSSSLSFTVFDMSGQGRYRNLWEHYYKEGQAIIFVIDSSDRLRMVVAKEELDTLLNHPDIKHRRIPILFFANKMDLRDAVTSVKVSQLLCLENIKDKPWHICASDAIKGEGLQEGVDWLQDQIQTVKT
UniProt Q9H3N1, sequence (Q9H3N1 whole entry): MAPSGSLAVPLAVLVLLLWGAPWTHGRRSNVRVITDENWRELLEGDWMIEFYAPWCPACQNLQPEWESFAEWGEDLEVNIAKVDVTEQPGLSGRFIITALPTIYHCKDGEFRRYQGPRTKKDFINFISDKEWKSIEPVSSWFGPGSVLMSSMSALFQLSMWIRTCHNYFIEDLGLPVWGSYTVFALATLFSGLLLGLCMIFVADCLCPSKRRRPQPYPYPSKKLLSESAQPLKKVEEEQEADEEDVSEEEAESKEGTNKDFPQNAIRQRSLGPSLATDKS
UniProt Q9BWJ5, sequence (Q9BWJ5 whole entry): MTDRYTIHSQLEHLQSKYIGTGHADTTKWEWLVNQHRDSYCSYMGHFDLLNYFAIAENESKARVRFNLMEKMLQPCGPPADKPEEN

Target	NP40-soluble protein abundance (concentration: 0.1mM)	NP40-soluble protein abundance (concentration: 0.5mM)	NP40-soluble protein abundance (concentration: 1mM)	NP40-soluble protein abundance (concentration: 2mM)	NP40-soluble protein abundance (concentration: 4mM)	NP40-soluble protein abundance (concentration: 6mM)	NP40-soluble protein abundance (concentration: 8mM)	NP40-soluble protein abundance (concentration: 10mM)
UniProt Q9BVP2|Q9BVP2-2	1.31 ± 0.073	1.3 ± 0.094	1.34 ± 0.11	1.51 ± 0.19	1.68 ± 0.17	1.73 ± 0.13	1.77 ± 0.2	1.88 ± 0.072
UniProt Q9UG63|Q9UG63-2	1.1 ± 0.076	1.11 ± 0.014	1.07 ± 0.072	1.35 ± 0.072	1.83 ± 0.061	2.15 ± 0.12	2.39 ± 0.11	2.744 ± 0.018
UniProt Q9Y2S2|Q9Y2S2-2	1.09 ± 0.12	0.991 ± 0.11	0.974 ± 0.12	0.971 ± 0.11	0.948 ± 0.12	0.922 ± 0.13	0.946 ± 0.15	0.912 ± 0.18
PGAM5 (UniProt Q96HS1)	1.03 ± 0.034	1.09 ± 0.073	1.18 ± 0.14	1.4 ± 0.26	1.67 ± 0.38	1.79 ± 0.45	1.86 ± 0.4	1.95 ± 0.47
UniProt Q9H3N1	0.957 ± 0.055	0.947 ± 0.043	0.935 ± 0.04	0.871 ± 0.062	0.858 ± 0.071	0.878 ± 0.091	0.885 ± 0.053	0.859 ± 0.065
UniProt Q93052|A0A087WZF1|C9JXK9	0.985 ± 0.047	0.946 ± 0.086	0.944 ± 0.072	0.906 ± 0.071	0.884 ± 0.063	0.896 ± 0.081	0.906 ± 0.083	0.901 ± 0.09
UniProt Q969P0|Q969P0-3	1.02 ± 0.066	1 ± 0.048	0.961 ± 0.07	0.956 ± 0.058	0.932 ± 0.069	0.932 ± 0.049	0.953 ± 0.053	0.919 ± 0.077
UniProt Q96B97|Q96B97-2	0.941 ± 0.12	0.938 ± 0.1	0.962 ± 0.1	0.943 ± 0.13	0.949 ± 0.1	0.935 ± 0.098	0.982 ± 0.11	0.966 ± 0.12
UniProt Q9Y2X0-2|Q9Y2X0-3|Q9Y2X0	1.09 ± 0.2	1.07 ± 0.21	1.04 ± 0.17	1.16 ± 0.28	1.08 ± 0.21	1.11 ± 0.16	1.12 ± 0.18	1.04 ± 0.19
SF3B5 (UniProt Q9BWJ5)	1.1 ± 0.16	1.11 ± 0.16	1.17 ± 0.23	1.27 ± 0.2	1.25 ± 0.21	1.33 ± 0.15	1.31 ± 0.19	1.38 ± 0.22
RNF114 (UniProt Q9Y508)	0.95 ± 0.011	0.967 ± 0.032	0.924 ± 0.041	0.91 ± 0.068	0.895 ± 0.057	0.897 ± 0.056	0.876 ± 0.072	0.888 ± 0.084
UniProt Q99707|Q99707-2	0.997 ± 0.019	1.01 ± 0.062	0.987 ± 0.015	1.01 ± 0.033	0.973 ± 0.022	0.965 ± 0.0072	0.928 ± 0.023	0.927 ± 0.029
FN3KRP (UniProt Q9HA64)	0.9717 ± 0.0097	0.991 ± 0.014	0.927 ± 0.032	0.913 ± 0.061	0.905 ± 0.042	0.884 ± 0.031	0.89 ± 0.047	0.868 ± 0.051
STUB1 (UniProt Q9UNE7)	0.948 ± 0.056	0.8985 ± 0.0031	1.02 ± 0.1	1.03 ± 0.027	1.01 ± 0.078	1.01 ± 0.012	1.01 ± 0.049	1.03 ± 0.081
UniProt Q96MT7-2	1.09 ± 0.063	0.959 ± 0.033	1 ± 0.093	0.863 ± 0.12	0.869 ± 0.04	0.915 ± 0.14	0.834 ± 0.052	0.786 ± 0.082
UniProt Q9NVX0|Q9NVX0-2|Q9NVX0-3	0.873 ± 0.21	0.823 ± 0.036	1.02 ± 0.079	1.05 ± 0.083	1.01 ± 0.12	0.996 ± 0.14	0.963 ± 0.022	1.02 ± 0.17
UniProt Q9BSF4	1.16 ± 0.16	1.09 ± 0.11	1.12 ± 0.085	1.11 ± 0.027	1.18 ± 0.091	1.17 ± 0.037	0.972 ± 0.071	0.97875 ± 0.0002
SMARCD1 (UniProt Q96GM5)	1.06 ± 0.036	1.11 ± 0.065	1.09 ± 0.089	1.18 ± 0.16	1.18 ± 0.17	1.18 ± 0.19	1.15 ± 0.18	1.16 ± 0.17
LEMD3 (UniProt Q9Y2U8)	0.989 ± 0.049	1 ± 0.038	1.01 ± 0.037	1.01 ± 0.048	0.999 ± 0.036	0.985 ± 0.033	1.01 ± 0.049	0.985 ± 0.027

Target	NP40-soluble protein abundance (concentration: 0.1mM)	NP40-soluble protein abundance (concentration: 0.5mM)	NP40-soluble protein abundance (concentration: 1mM)	NP40-soluble protein abundance (concentration: 2mM)	NP40-soluble protein abundance (concentration: 4mM)	NP40-soluble protein abundance (concentration: 6mM)	NP40-soluble protein abundance (concentration: 8mM)	NP40-soluble protein abundance (concentration: 10mM)
BOLA1 (UniProt Q9Y3E2)	0.909 ± 0.069	0.941 ± 0.075	0.943 ± 0.06	0.943 ± 0.028	0.908 ± 0.073	0.933 ± 0.059	0.903 ± 0.038	1.04 ± 0.055
UniProt Q9UKZ1	1.52 ± 0.81	1.19 ± 0.11	1.4 ± 0.41	2.81 ± 2.7	1.26 ± 0.14	1.24 ± 0.11	1.29 ± 0.15	1.36 ± 0.051
PSMG3 (UniProt Q9BT73)	1.03 ± 0.027	1.09 ± 0.083	1.09 ± 0.058	1.07 ± 0.042	1.08 ± 0.054	0.999 ± 0.087	1.14 ± 0.087	1.04 ± 0.042
MED10 (UniProt Q9BTT4)	1.01 ± 0.2	1.03 ± 0.098	0.973 ± 0.028	1.07 ± 0.11	0.95 ± 0.094	1.08 ± 0.05	0.968 ± 0.092	1.07 ± 0.038
UniProt Q96JM7|Q96JM7-2	1.13 ± 0.15	1.14 ± 0.016	1.08 ± 0.16	1.13 ± 0.078	1.1 ± 0.2	1.23 ± 0.031	1.11 ± 0.056	1.15 ± 0.073
WDR3 (UniProt Q9UNX4)	1.12 ± 0.08	1.15 ± 0.098	1.13 ± 0.061	1.42 ± 0.13	1.81 ± 0.16	1.98 ± 0.2	2.04 ± 0.12	1.974 ± 0.012
UniProt Q9H0F7|Q9H0F7-2|A0A0J9YXT0	1.02 ± 0.063	1.03 ± 0.1	0.914 ± 0.011	0.986 ± 0.12	0.932 ± 0.065	0.904 ± 0.032	0.864 ± 0.061	0.882 ± 0.065
TBC1D13 (UniProt Q9NVG8)	0.962 ± 0.036	0.985 ± 0.048	0.927 ± 0.046	0.896 ± 0.047	0.857 ± 0.071	0.866 ± 0.066	0.847 ± 0.1	0.822 ± 0.089
UniProt Q9H330|Q9H330-2	0.908 ± 0.04	0.876 ± 0.06	0.796 ± 0.083	0.809 ± 0.017	0.799 ± 0.035	0.834 ± 0.028	0.81 ± 0.074	0.833 ± 0.037
AFG3L2 (UniProt Q9Y4W6)	0.998 ± 0.016	0.996 ± 0.016	0.946 ± 0.024	0.969 ± 0.022	0.977 ± 0.022	0.987 ± 0.04	0.988 ± 0.02	0.938 ± 0.014
SUCLG2 (UniProt Q96I99)	0.959 ± 0.049	0.966 ± 0.053	0.933 ± 0.043	0.901 ± 0.06	0.889 ± 0.059	0.889 ± 0.052	0.886 ± 0.048	0.871 ± 0.068
UniProt Q99828|Q99828-2	0.956 ± 0.08	0.981 ± 0.11	1.02 ± 0.081	1.02 ± 0.084	1.02 ± 0.092	1 ± 0.12	0.996 ± 0.11	0.911 ± 0.12
ULBP2 (UniProt Q9BZM5)	0.893 ± 0.085	0.86 ± 0.1	0.918 ± 0.073	0.884 ± 0.1	0.907 ± 0.098	0.89 ± 0.043	0.916 ± 0.1	0.925 ± 0.088
CHMP2B (UniProt Q9UQN3)	0.905 ± 0.051	0.909 ± 0.092	0.989 ± 0.079	0.931 ± 0.15	0.938 ± 0.12	0.967 ± 0.14	0.953 ± 0.085	0.932 ± 0.11
UniProt Q9NY12|Q9NY12-2	1.04 ± 0.097	1.06 ± 0.12	1.17 ± 0.2	1.34 ± 0.15	1.51 ± 0.24	1.72 ± 0.19	1.9 ± 0.27	2.35 ± 0.49
EXOSC4 (UniProt Q9NPD3)	1.07 ± 0.061	0.988 ± 0.057	0.996 ± 0.015	0.994 ± 0.11	1.12 ± 0.023	1.12 ± 0.095	1.11 ± 0.089	1.16 ± 0.054
JARID2 (UniProt Q92833)	0.971 ± 0.078	1.07 ± 0.11	1.09 ± 0.088	1.08 ± 0.087	1.05 ± 0.04	1.05 ± 0.088	1.18 ± 0.04	1.15 ± 0.026
UniProt Q9UJ83|Q9UJ83-2|Q9UJ83-3	1.067 ± 0.0066	1.03 ± 0.11	0.98 ± 0.05	1.01 ± 0.11	0.987 ± 0.04	0.958 ± 0.08	0.926 ± 0.021	0.9129 ± 0.0074
X5CMH5 (UniProt Q03519)	1.09 ± 0.036	1.08 ± 0.054	0.978 ± 0.028	1.01 ± 0.085	0.976 ± 0.063	0.951 ± 0.051	0.934 ± 0.015	0.918 ± 0.065
